Test results as given in paper PMC5540273 (PLoS ONE, 2017).

Legend:
Conditions in all cases: concentration: 1 μM, replicates: in singlicate; n = 1
AXL = test system: AXL
BIKE = test system: T1, BIKE
T1 construct: gene BMP2K

BLK = test system: BLK
BMPR1A = test system: BMPR1A
BMPR1B = test system: BMPR1B
BMPR2 = test system: BMPR2
BMX = test system: BMX
BRAF = test system: BRAF
BRK = test system: T2, BRK
T2 construct: gene PTK6

BRSK1 = test system: BRSK1
BRSK2 = test system: BRSK2
BTK = test system: BTK
BUB1 = test system: BUB1
CAMK1B = test system: CAMK1B
CAMK1D = test system: CAMK1D
CAMK1G = test system: CAMK1G
CAMK1 = test system: CAMK1
CAMK2A = test system: CAMK2A
CAMK2B = test system: CAMK2B
CAMK2D = test system: CAMK2D
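Also: KINOMEscan kinase panel screen.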

| Structure (SMILES) | %Inh (AXL) | %Inh (BIKE) | %Inh (BLK) | %Inh (BMPR1A) | %Inh (BMPR1B) | %Inh (BMPR2) | %Inh (BMX) | %Inh (BRAF) | %Inh (BRK) | %Inh (BRSK1) | %Inh (BRSK2) | %Inh (BTK) | %Inh (BUB1) | %Inh (CAMK1B) | %Inh (CAMK1D) | %Inh (CAMK1G) | %Inh (CAMK1) | %Inh (CAMK2A) | %Inh (CAMK2B) | %Inh (CAMK2D) |
| --- | --- | --- | --- | --- | --- | --- | --- | --- | --- | --- | --- | --- | --- | --- | --- | --- | --- | --- | --- | --- |
| CC(C)(C)c1ccc(C(=O)Nc2cn3cc(-c4ccccc4)ccc3n2)cc1 | 0% | 0% | 0% | 8% | 0% | 0% | 13% | 0% | 0% | 0% | 0% | 0% | 0% | 6% | 0% | 0% | 0% | 0% | 0% | 0% |
| O=C(Nc1n[nH]c2nc(-c3ccccc3)c(Br)cc12)C1CC1 [SB-708998] | 0% | 28% | 8% | 16% | 0% | 0% | 7% | 31% | 0% | 60% | 32% | 0% | 11% | 26% | 4% | 0% | 4% | 0% | 0% | 4% |
| Cc1cc(Nc2nc(-c3cccc(C)n3)nc3ccccc23)ccn1 [GW872411] | 0% | 0% | 0% | 3% | 0% | 0% | 0% | 0% | 0% | 0% | 13% | 0% | 0% | 0% | 0% | 0% | 0% | 0% | 0% | 0% |
| Nc1n[nH]c2ncc(-c3ccccc3)cc12 [SB-517081] | 0% | 17% | 13% | 2% | 0% | 34% | 0% | 0% | 24% | 0% | 0% | 0% | 34% | 58% | 40% | 17% | 18% | 0% | 0% | 11% |
| CCCC(=O)Nc1n[nH]c2ncc(-c3cccc4ccccc34)cc12 [SB-642057] | 18% | 28% | 0% | 12% | 5% | 0% | 0% | 0% | 0% | 0% | 0% | 0% | 35% | 7% | 14% | 11% | 0% | 0% | 0% | 14% |
| CCC(=O)c1c(-c2ccccc2)c2cc(Cl)ccc2c(=O)n1Cc1cc(S(C)(=O)=O)n(CC(F)F)n1 | 0% | 0% | 0% | 0% | 6% | 1% | 0% | 13% | 0% | 0% | 0% | 0% | 4% | 0% | 0% | 1% | 0% | 2% | 0% | 0% |
| Nc1nccc2scc(-c3ccc4c(c3)CCN4C(=O)Cc3ccccc3)c12 [GSK2576924] | 36% | 8% | 1% | 0% | 0% | 2% | 19% | 0% | 43% | 0% | 0% | 0% | 0% | 33% | 10% | 0% | 9% | 10% | 2% | 4% |
| Cc1ccc(-c2ccc3c(ccc4sc5c(c43)NC[C@@H](C)N=C5N(C)C)n2)cn1 | 0% | 0% | 0% | 0% | 0% | 0% | 0% | 0% | 0% | 0% | 0% | 0% | 0% | 0% | 0% | 0% | 0% | 0% | 0% | 0% |
| CCC(=O)c1c(-c2ccccc2)c2cc(Cl)ccc2c(=O)n1Cc1cc(S(C)(=O)=O)n(CC(N)=O)n1 | 2% | 0% | 5% | 0% | 0% | 0% | 16% | 0% | 0% | 0% | 0% | 0% | 0% | 0% | 21% | 0% | 3% | 0% | 0% | 0% |
| Nc1ncnc2c1ncn2-c1ccc(Cl)cc1 [AH2635] | 0% | 28% | 24% | 0% | 0% | 2% | 20% | 0% | 0% | 0% | 9% | 0% | 25% | 3% | 4% | 0% | 5% | 0% | 0% | 0% |
| Nc1nc(-c2ccccc2F)c(-c2ccnc3ccccc23)s1 [GW560459] | 0% | 17% | 39% | 0% | 13% | 2% | 0% | 7% | 0% | 0% | 4% | 0% | 61% | 0% | 0% | 0% | 6% | 0% | 0% | 0% |
| COc1ccc(CNC(=O)NC2CCN(c3ccnc(Nc4ccc(F)cc4)n3)C2)cc1 (stereo not drawn) [GSK1379706] | 10% | 0% | 3% | 6% | 0% | 22% | 26% | 3% | 21% | 0% | 3% | 18% | 50% | 0% | 4% | 8% | 5% | 0% | 0% | 18% |
| Nc1n[nH]c2nnc(-c3ccccc3)c(-c3ccccc3)c12 [GW554060] | 0% | 22% | 35% | 0% | 41% | 0% | 22% | 2% | 8% | 10% | 0% | 2% | 60% | 5% | 0% | 4% | 3% | 0% | 0% | 0% |
| CCn1c(-c2nonc2N)nc2ccccc21 [SB-693162/GW549034] | 25% | 6% | 21% | 0% | 34% | 40% | 0% | 15% | 0% | 46% | 4% | 29% | 0% | 8% | 20% | 0% | 17% | 5% | 0% | 0% |
| COc1cc2nccc(Nc3ccc(OCc4ccc(NC(C)=O)cc4)cc3)c2cc1OC.Cl [GW440135] | 13% | 0% | 26% | 24% | 0% | 8% | 26% | 6% | 36% | 0% | 0% | 0% | 46% | 31% | 8% | 0% | 5% | 0% | 0% | 4% |
| Cc1nn2c(=O)cc(N3CCOCC3)nc2n1Cc1cccc(Cl)c1Cl [GSK2342769] | 4% | 2% | 18% | 0% | 0% | 4% | 12% | 7% | 1% | 0% | 0% | 0% | 12% | 28% | 8% | 8% | 9% | 0% | 0% | 1% |
| COc1ccc(-c2cc3c(C)nc(N)nc3n([C@H]3CC[C@H](O)CC3)c2=O)cn1 | 0% | 0% | 0% | 40% | 0% | 0% | 0% | 0% | 0% | 0% | 0% | 0% | 0% | 0% | 0% | 0% | 0% | 0% | 0% | 0% |
| Nc1nc(N)c2nc(-c3ccccc3)[nH]c2n1 [SKF-12778] | 19% | 3% | 0% | 0% | 0% | 7% | 0% | 1% | 16% | 0% | 0% | 0% | 23% | 18% | 0% | 0% | 0% | 0% | 0% | 0% |
| Cc1c(Cn2c(C)nn3c(=O)cc(N4CCO[C@H](C)C4)nc23)cccc1C(F)(F)F [GSK2373690] | 0% | 31% | 10% | 15% | 0% | 0% | 21% | 0% | 32% | 7% | 0% | 0% | 0% | 0% | 7% | 0% | 7% | 0% | 0% | 0% |
| O=C(NCCNc1ccnc(Nc2ccc(F)cc2)n1)Nc1ccc2c(c1)OCO2 [GSK1379882] | 0% | 17% | 7% | 0% | 10% | 0% | 7% | 0% | 0% | 11% | 0% | 0% | 18% | 0% | 9% | 0% | 20% | 0% | 0% | 4% |
| O=C(NCc1cccs1)c1cc(C(=O)c2c(Cl)cccc2Cl)c[nH]1 [GW823670] | 0% | 19% | 28% | 7% | 0% | 15% | 0% | 0% | 0% | 0% | 0% | 0% | 0% | 0% | 0% | 0% | 0% | 0% | 0% | 0% |
